Results on 20 molecules are retold here after PubChem BioAssay (NCI).

Test [1] can be described thus: NCI Yeast Anticancer Drug Screen. Data for the rad50 strain (AID 155).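 Further: 0% = growth of vehicle-only cultures of the same strain.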 To be noted: S. cerevisiae rad50 strain growth inhibition; at 50.0 µM; hits give high values. An outline of the steps:
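Yeast carrying a defined DNA repair defect were exposed to test compounds, and growth was compared with vehicle-treated controls to give percent inhibition.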

The nature of test [2]: NCI Yeast Anticancer Drug Screen. Data for the mec2-1 strain (AID 157). Particulars: S. cerevisiae mec2-1 strain, at 50.0 µM, hits give high values. An outline of the steps: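 mec2-1 yeast strain, carrying an alteration in DNA damage repair or cell cycle control, was exposed to compounds; growth inhibition was measured relative to vehicle-treated controls.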
Test [3] is described as follows: NCI Yeast Anticancer Drug Screen. Data for the sgs1 mgt1 strain (AID 161).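 Further: 0% = growth of cultures given vehicle only.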 Particulars: S. cerevisiae sgs1 mgt1 strain, at 50.0 µM, hits give high values. The procedure, abridged:
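Growth of a repair-deficient yeast mutant was monitored after compound treatment and expressed as inhibition relative to vehicle-treated cultures.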

Test [4] is described as follows: NCI Yeast Anticancer Drug Screen. Data for the cln2 rad14 strain (AID 165).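 Further: 0% = growth equal to vehicle treated cultures.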 To be noted: S. cerevisiae cln2 rad14 strain, at 50.0 µM, hits give high values. The procedure, abridged:
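Yeast carrying cln2 and rad14 alterations (cell cycle control and DNA damage repair) were exposed to compounds. Growth inhibition was measured against vehicle-treated controls.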

A short description of test [5]: NCI Yeast Anticancer Drug Screen. Data for the bub3 strain (AID 167). Particulars: S. cerevisiae bub3 mutant strain, at 50.0 µM, hits give high values. An outline of the steps: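 Compounds were applied to a genetically altered yeast strain carrying a cell-cycle control defect. Growth inhibition was scored against vehicle-treated controls.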
The nature of test [6]: NCI Yeast Anticancer Drug Screen. Data for the mlh1 rad18 strain (AID 175). To be noted: S. cerevisiae mlh1 rad18 strain growth inhibition; at 50.0 µM; hits give high values. The procedure, abridged:
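Growth inhibition of the yeast strain was measured after compound exposure and expressed relative to vehicle-treated controls. The strain carries defined defects in DNA damage repair.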

The panel holds about 79,000 compounds, 15% with a hit somewhere; the sample as a whole holds those more often. A number with no mark means an inactive call. Active and inactive are the calls of the source. No stated cut-off is given here; in the data, active means growth inhibition above about 70%; inactive means the rest.

`ClCCN(CCCl)c1cc(Cl)ccc1Oc1ccccc1`: the growth inhibition in test [1] was -35.8%; in test [2] it was -4.3%; in test [3], 1.25%; in test [4], -42%; in test [5] it was 18.9%; in test [6], -1.55%.

On to `Clc1ccc(C(c2ccc(Cl)cc2)c2ccccn2)cc1`, for which the growth inhibition in test [1] is 98.5% (active); in test [2] it was 98.3% (active); in test [3], 98.5% (active); in test [4], 97.8% (active); in test [5], 98.3% (active); in test [6], 98.4% (active).

On to `CN1CN(c2ccccc2)C2(CCN(CCC3COc4ccccc4O3)CC2)C1=O` (stereo not given), for which the growth inhibition was -15.4% in test [1]; -10.3% in test [2]; -10.1% in test [3]; -1.4% in test [4]; -4.45% in test [5]; -1.35% in test [6].

Take `COc1ccc(C(CC(=O)O)CC(=O)c2ccc(N(CCCl)CCCl)cc2)cc1` (stereo not given): the growth inhibition in test [1] was 54%; in test [2], 22.7%; in test [3], 24.8%; in test [4], 74.7% (active); in test [5] it was 87.3% (active); in test [6], 68.5%.

Turning to `O=C1/C(=C\c2ccc([N+](=O)[O-])cc2)N2CCC1CC2`, the growth inhibition in test [1] is -8.3%; in test [2], 5.3%; in test [3] it was -3.65%; in test [4], -0.45%; in test [5], 1.75%; in test [6], 7.05%.

For the molecule `COc1cc(C=O)cc(OC)c1OC`, the growth inhibition in test [1] was 1.45%; in test [2] it was -10.6%; in test [3], 5.25%; in test [4], -14.1%; in test [5] it was -7.1%; in test [6] it was -20.1%.

Turning to `O=S(=O)(O)C1CCC(O)C2[N-]CCCC21.O=S(=O)(O)C1CCC(O)C2[N-]CCCC21.[Ni+2]` (stereo not given), the growth inhibition is 50.8% in test [1]; -4.3% in test [2]; 27.9% in test [3]; -13.4% in test [4]; 8.4% in test [5]; 23.9% in test [6].

On to `CN(C)C(=O)Oc1ccc([N+](=O)[O-])cc1OC(=O)N(C)C`, for which the growth inhibition in test [1] was 2.4%; in test [2], -5.25%; in test [3] it was 0.8%; in test [4], -8.65%; in test [5], 9.95%; in test [6], -4.05%.

Regarding `CCOP(=O)(CC(=O)C1CC1)OCC`, the growth inhibition in test [1] was -28.8%; in test [2], -20.5%; in test [3], -26.2%; in test [4], -21.9%; in test [5], -20.9%; in test [6], -43.1%.

On to `CCOP(=O)(CC(N)=O)OCC`, for which the growth inhibition is -4.9% in test [1]; 9.8% in test [2]; 3.5% in test [3]; 0.1% in test [4]; 13.8% in test [5]; -11.8% in test [6].

Turning to `Nc1ccc(Oc2ccc(N)cc2)cc1`, the growth inhibition was 3.1% in test [1]; 10% in test [2]; 14.6% in test [3]; 11.7% in test [4]; 12.4% in test [5]; 26.1% in test [6].

For the molecule `CC(C)(C#N)O[N+](=O)[O-]`, the growth inhibition was 0.1% in test [1]; 7.3% in test [2]; -4.7% in test [3]; -16.8% in test [4]; -0.7% in test [5]; 0.2% in test [6].

On to `O=[As](O)(O[As](=O)(O)c1ccccc1)c1ccccc1`, for which the growth inhibition in test [1] was 24.4%; in test [2], 18.1%; in test [3] it was 17.1%; in test [4], 5%; in test [5], -0.05%; in test [6] it was 28.5%.

`NC(Cc1ccc(O)c(O)c1)c1ccccc1` (stereo not given): the growth inhibition is -12.1% in test [1]; 4.2% in test [2]; -2.55% in test [3]; -25.8% in test [4]; -7.75% in test [5]; -22.6% in test [6].

In the case of `O=P1(N2CCCCC2)OCC2(CO1)COP(=O)(N1CCCCC1)OC2` (stereo not given), the growth inhibition is -7.15% in test [1]; -0.6% in test [2]; 0.1% in test [3]; -7.55% in test [4]; -1.65% in test [5]; 3.2% in test [6].

On to `Cc1ccc2c3c(c(=O)oc2c1)[C@H](C)C[C@@](C)(CO)O3`, for which the growth inhibition is -8.35% in test [1]; 1.9% in test [2]; 9.8% in test [3]; -5.4% in test [4]; 3.7% in test [5]; -7.35% in test [6].

Regarding `CN(C)[C@@H]1C(=O)C(C(N)=O)=C(O)[C@@]2(O)C(=O)C3=C(O)c4c(O)ccc(Cl)c4[C@@](C)(O)[C@H]3C[C@@H]12`, the growth inhibition in test [1] was -16.9%; in test [2] it was 1.1%; in test [3] it was 13.2%; in test [4], -6.6%; in test [5] it was -8.8%; in test [6], -4.1%.

Turning to `CC1CCC2C(C)C(=O)OC3OC4(C)CCC1C32OO4` (stereo not given), the growth inhibition in test [1] is -7.55%; in test [2], 4.2%; in test [3], -8.05%; in test [4], 27.8%; in test [5], 18.2%; in test [6], 2.7%.

Turning to `COc1ccc(CCF)cc1`, the growth inhibition in test [1] is -4.95%; in test [2], 4%; in test [3], -0.7%; in test [4], -9.85%; in test [5], 4.4%; in test [6] it was -3.85%.

On to `CC1(C)N=C(N/N=C/c2ccccc2)SP1(=O)NNc1ncccn1` (stereo not given), for which the growth inhibition in test [1] was -7.85%; in test [2], 0.95%; in test [3] it was -20.1%; in test [4], 2.35%; in test [5], 3.55%; in test [6] it was 1.25%.
